Experiments:
[1] = biological target: T1, Aspartate--tRNA(Asp/Asn) ligase (Mycobacterium tuberculosis (strain ATCC 25618 / H37Rv)) (UniProt P9WFW3); assay: Assay for Asp RNA synthetase-1 from Mycobacterium tuberculosis; assay type: functional; set-up: scale not given: direction of the effect not stated beside the values; settings: 30 µM; further: in the data most compounds retested in dose-response had high values
T1 sequence (whole entry): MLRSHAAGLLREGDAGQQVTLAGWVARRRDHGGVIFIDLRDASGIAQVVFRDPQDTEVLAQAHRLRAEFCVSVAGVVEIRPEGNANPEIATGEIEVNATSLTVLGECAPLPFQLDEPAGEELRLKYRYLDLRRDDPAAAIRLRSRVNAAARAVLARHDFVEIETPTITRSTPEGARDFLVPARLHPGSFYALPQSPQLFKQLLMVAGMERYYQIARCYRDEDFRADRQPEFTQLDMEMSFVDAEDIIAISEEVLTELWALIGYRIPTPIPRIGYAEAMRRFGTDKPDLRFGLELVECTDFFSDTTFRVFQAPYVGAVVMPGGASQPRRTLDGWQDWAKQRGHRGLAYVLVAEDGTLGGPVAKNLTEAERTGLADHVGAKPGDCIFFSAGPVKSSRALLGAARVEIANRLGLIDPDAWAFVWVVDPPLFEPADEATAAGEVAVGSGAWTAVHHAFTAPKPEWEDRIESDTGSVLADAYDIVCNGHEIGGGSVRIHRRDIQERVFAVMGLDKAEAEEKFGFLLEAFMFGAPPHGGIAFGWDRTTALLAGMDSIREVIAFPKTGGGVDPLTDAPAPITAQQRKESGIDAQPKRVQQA

[2] = biological target: Shiga toxin 2 (Escherichia coli O157:H7) (UniProt P09385+P09386); assay: E. coli 0.157:H7 Shiga Toxin SOP - stx2 screening assay; assay type: functional; set-up: scale not given: direction of the effect not stated beside the values; settings: 30 µM

SMILES | Percent Effect [1] [%] | Percent Effect [2] [%]
O=C(NCCC(=O)N1CCCc2ccccc21)c1c(O)cc(F)cc1F | -3.63 | -9.36
CCc1nc(CN2CCCC(NCc3nnc(C4CC4)o3)C2)no1 (stereo not drawn) | -2.05 | 17.9
CC(C)c1ccc(C(C)NC(=O)N2CCC(n3cncn3)CC2)cc1 (stereo not drawn) | -0.885 | 3.93
COCc1ccc(CNC(=O)C2=NN(c3ccccc3)C(=O)CN2)cc1 | 16.6 | -18.1
O=C1[C@H]2CC[C@H](CN(Cc3ccccc3OC(F)F)C2)N1CC1CC1 | 4.85 | 7.93
O=C(NCCc1ccc(Cl)s1)NCc1nnc2n1CCC2 | 2.25 | 22.9
CC(=O)N1CCC(Cc2cnc(-c3c(C)nn(C)c3C)cn2)C1 (stereo not drawn) | -3.46 | -8.45
CN(C)C(=O)c1ccc2c(c1)N(C)C(CC(=O)NCCC(C)(C)C)CO2 (stereo not drawn) | 0.279 | 5.86
NC(=O)C1CCN(C(=O)c2cccc(OCc3cscn3)c2)CC1 | -1.48 | -35.2
CC(C)c1nnc2n1CCN(C(=O)c1ccnc(N(C)C)c1)C2 | -5.48 | -7.07
CSc1ccccc1C(C(=O)O)N1CCN(Cc2ccccn2)CC1 (stereo not drawn) | -1.38 | 17.4
Cc1ccc(NC(=O)NC(C)c2nc[nH]n2)cc1 (stereo not drawn) | 4.39 | 5.92
CC(C)c1ccc(OCn2ccc(C(=O)N3CCCC3)n2)cc1 | 5.38 | -13.8
CC(NC(=O)NCC1(O)CCC1)c1ccc(OCC2CC2)c(F)c1 (stereo not drawn) | -6.14 | -4.99
CCn1cc(NC(=O)NCc2ccc3c(c2)OCCO3)cn1 | 1.48 | -43.3
c1ccc(Cn2ccnc2CN2CCCC2c2noc(C3CC3)n2)cc1 (stereo not drawn) | 6.6 | -32.8
CCCNC(=O)CNc1cc(C#N)ccc1OCC | -8.31 | -4.19
Fc1ccc(-c2nnc(CN3CCn4c(nnc4C4CC4)C3)o2)cc1 | 3.19 | -26.1
CN(C)c1ccc(CN(CCCn2ccnc2)Cc2c[nH]cn2)cc1 | 0.194 | -38.9
